Assay results reported in PubChem BioAssay AID1376 (SRMLSC, 2008).
The whole screen tested about 220,000 compounds, of which about 530 (0.24%) were called active. Many of the other results were omitted from the sample, so actives are more common in it than they were. Results with a measured potency or affinity are listed apart. Values without a mark were called inactive. Cut-off read from the data, not from the text of the source: active = inhibition above about 13%; inconclusive = no clear call, values can overlap the other calls; inactive = below that.

target: Bifunctional protein GlmU (Mycobacterium tuberculosis (strain ATCC 25618 / H37Rv)) (UniProt P9WMN3); assay: inhibition of mycobacterial GlmU enzyme – biochemical, glucosamine-1-phosphate acetyltransferase (AID 1376);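 note: 0% = complete reaction with vehicle and 100% = reaction without substrate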; settings: M. tuberculosis GlmU acetyltransferase enzyme assay; stronger effect = higher value;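 tested at 30 µM in the primary screen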
Sequence (P9WMN3 whole entry, looked up): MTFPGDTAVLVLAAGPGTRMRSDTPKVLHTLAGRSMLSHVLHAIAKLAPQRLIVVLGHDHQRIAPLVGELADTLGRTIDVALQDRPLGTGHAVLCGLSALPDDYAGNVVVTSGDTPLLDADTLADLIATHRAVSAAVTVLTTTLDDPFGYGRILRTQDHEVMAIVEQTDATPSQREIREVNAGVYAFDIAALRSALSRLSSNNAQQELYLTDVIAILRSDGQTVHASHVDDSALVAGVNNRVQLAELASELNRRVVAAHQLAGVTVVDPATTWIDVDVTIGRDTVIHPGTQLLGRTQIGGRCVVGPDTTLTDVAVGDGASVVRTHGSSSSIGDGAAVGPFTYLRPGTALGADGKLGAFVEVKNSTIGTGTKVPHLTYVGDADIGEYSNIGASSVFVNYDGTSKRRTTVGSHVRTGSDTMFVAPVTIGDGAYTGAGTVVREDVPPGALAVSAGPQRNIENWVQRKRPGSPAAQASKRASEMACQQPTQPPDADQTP

SMILES | inhibition
C=CCOC(=O)C1=C(C)N(C)C(=O)NC1c1cc2c(cc1Br)OCO2 (centres undefined) | 0%
CC1=C(C#N)C(=O)N(C2CCS(=O)(=O)C2)C(=O)/C1=C\c1ccco1 (centres undefined) | 25.3% (active)
COc1ccc(/C=C2/C(=N)N3C(=NC2=O)Sc2cc(S(C)(=O)=O)ccc23)cc1OC | 3.31%
Cc1ccc2c(C(=O)CN3CCOCC3)c(C)[nH]c2c1 | 2.67%
CCCCCCOC(=O)CCc1c(C)nc(N)[nH]c1=O | 1.43%
c1ccc(CNc2ncnc3c2ncn3C2CCCCO2)cc1 (centres undefined) | -1.2%
Cc1nc2ccccc2c(=O)n1NC(=O)Cc1ccc([N+](=O)[O-])cc1 | -0.18%
COc1cccc(NC(=O)CN(C)C(C)C(=O)Nc2cc([N+](=O)[O-])ccc2Cl)c1 (centres undefined) | -8.73%
Cc1cc(C)c(NC2=NS(=O)(=O)c3ccccc32)c(C)c1 | 0.24%
OCCC1CN(Cc2cccn2-c2nccs2)CCN1C1CCCCC1 (centres undefined) | -4.98%
O=C(O)C(Cl)Cl | 2.18%
CCOC(=O)C1=C(C)NC(=O)NC1c1c(C)nn(-c2ccccc2)c1Cl (centres undefined) | 15.1% (active)
COc1ccc(N2C(=O)CC(N(C)CCc3ccc(OC)c(OC)c3)C2=O)cc1 (centres undefined) | -4.91%
CC(=O)Nc1ccc(Nc2nc(C)c([N+](=O)[O-])c(Nc3ccccc3)n2)cc1 | 5.98%
Cc1ccccc1CN1C(=O)c2ccccc2Sc2ccc(C(=O)O)cc21 | -2.8%
Cc1cc(C(=O)O)ccc1-c1ccc(/C=C2\NC(=O)N(Cc3ccc(F)cc3)C2=O)o1 | 13.9% (active)
O=C(O)[C@@H](O)[C@H](O)C(=O)O | 2.76%
CNc1ccc(Br)cc(C(=O)/C=C/c2cccc(OC)c2OC)c1=O | 0.88%
Cc1c(C(=O)OCCOc2ccccc2)[nH]c2c1C(=O)CCC2 | 2.56%
CCN(CC)C(=O)Cc1c(O)c2ccccc2[nH]c1=O | 1.17%

SMILES | inhibition
COc1ccc(-c2c(-c3ccc(OCC(=O)NN)cc3O)n[nH]c2C)cc1 | 4.13%
C#CC[N+]1(CC#Cc2ccccc2)CCOCC1 | -6.07%
CC(=O)Nc1ccc(S(=O)(=O)Nc2ccc(=O)n(Cc3ccc(Cl)c(Cl)c3)c2)cc1 | -3.3%
COc1ccc(C=C2C(=O)c3ccccc3C2=O)cc1O | 9.53%
CCOc1ccc(N2C(=O)CC(n3nc(C)cc3C)C2=O)cc1 (centres undefined) | 1.73%
CC(C)Oc1ccc(C2CNC(=O)C2)cc1 (centres undefined) | 5.76%
O=C1NC(=O)N(c2ccccc2)C(=O)/C1=C/c1ccoc1 | -0.64%
CC(C)CNc1c(N)c(=O)oc2ccccc12 | -2.95%
O=S(=O)(NCc1ccc(F)cc1)c1ccc2c(c1)OCCO2 | 4.82%
O=C1c2ccccc2C(=O)N1OCc1ccc(Cl)cc1 | -2.04%
CC(=O)Nc1cccc(NC(=O)CSc2ccc(C(F)(F)F)cc2[N+](=O)[O-])c1 | 1.81%
Cc1noc(NS(=O)(=O)c2ccc(N/C=C\C(=O)c3ccc(F)cc3)cc2)c1C | 4.6%
CC(Sc1ncc(C(F)(F)F)cc1Cl)C(=O)NC(N)=O (centres undefined) | -5.25%
CCS(=O)(=O)c1ccc(O)c(NC(=O)/C=C/c2ccc(Cl)cc2)c1 | 0.22%
Cc1ccc2c(c1)C1C=CCC1C(C(=O)O)N2 (centres undefined) | 28% (active)
NS(=O)(=O)c1cc(C(=O)OCC(=O)NC2CC2)ccc1Cl | 0.47%
CC[N+](CC)(CC)CCCOC(=O)C(O)(c1ccccc1)C1CCCCC1 (centres undefined) | -1.3%
COc1ccc2c(c1)CCc1c(C(=O)N3CCc4ccccc4C3)noc1-2 | 5.33%
Cc1cc(S(=O)(=O)NCc2ccccc2)ccc1OCC(=O)N1CCOCC1 | 0.4%
Cc1ccccc1NS(=O)(=O)c1ccc2[nH]cc(C(=O)N(C)Cc3ccco3)c(=O)c2c1 | 29.4% (active)

SMILES | inhibition
COCCNC(=O)[C@H]1C[C@@H]1[C@H](NP(=O)(c1ccccc1)c1ccccc1)c1ccccc1 | 0.38%
COC(C[C@@H]1O[C@@H]1C(=O)[C@@H](C)OCc1ccccc1)OC | 14.7% (active)
O=C(CSc1nnc(Cc2cccs2)n1-c1ccccc1)NCc1ccc2c(c1)OCO2 | 5.29%
CCOc1ncccc1C(=O)Nc1nnc(C2CC2)s1 | 8.29%
COc1cc2nc(C3CCC3)n(NC(=O)C3CCC(OC)CC3)c(=O)c2cc1OC (centres undefined) | 0.09%
O=C(CN1C(=O)S/C(=C\c2ccccc2)C1=O)NNC(=O)c1ccccc1O | 6.78%
O=[N+]([O-])c1c(Nc2ccccn2)cc(Cl)c2nonc12 | -2.44%
O=S(=O)(NCc1ccccc1)c1ccc(F)cc1Br | 6.02%
C=CCNC(=O)NS(=O)(=O)c1ccc(C)cc1 | 1.33%
CCc1ccc(Nc2nc3ccccc3c(=O)s2)cc1 | -0.12%
Cc1ccc(-n2c(C)nc3c(cnn3-c3ccc(C)c(C)c3)c2=O)cc1C | 6.8%
CCO[C@@H]1OC(C(=O)Nc2ccccc2)=C[C@H](c2ccc(Br)cc2)[C@H]1CCCO | 1.98%
Cc1ccc(C2=N/C(=C\N(C)C)C(=O)O2)cc1 | 1.44%
COc1ccc(OCc2n[nH]c(=S)o2)cc1 | 2.56%
COc1ccc(Cc2c(O)nc[nH]c2=O)cc1 | 22.8% (active)
O=C(O)c1cccc2c1NC(C(=O)O)C1CC(Sc3ccccc3[N+](=O)[O-])C(Cl)C21 (centres undefined) | 30.8% (active)
Cc1ccc(C)n1-c1cccc(NC(=O)c2ccccc2)c1 | -0.99%
CC(C)Oc1ccc(C(=O)N2CCCC2C(=O)O)cc1 (centres undefined) | 1.48%
Cc1sc2ncnc(OCC(=O)N3CCN(S(=O)(=O)c4ccccc4)CC3)c2c1C | -1.45%
